From PubChem BioAssay (NCATS) come the findings set out here.

The target in experiment [1] is 3',5'-cyclic-AMP phosphodiesterase 4B (Homo sapiens) (UniProt Q07343). The experiment can be described thus: qHTS Assay for Inhibitors of PDE-IV (AID 607; active = well fitted activation curve with a large enough effect in the main read-out, with a control signal flat, not every such curve was filed as active; also: % of control where 0% means no effect). A digest of the protocol: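 ACTOne HEK293 cells carry a modified cAMP-gated CNG channel and express endogenous PDE4; plated 1000 cells/well, compounds up to 22.9 uM final. Membrane-potential dye fluorescence (ex 535/em 590) was read; parental cells received 10 uM forskolin + 100 uM RO 20-1724.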

Experiment [2] addresses Cytochrome P450 3A4 (Homo sapiens) (UniProt P08684). The experiment can be described thus: qHTS Assay for Activators of Cytochrome P450 3A4 (AID 885). Also: nearly all actives have a fitted effect of over 65% in size. A digest of the protocol:
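20nM CYP3A4 + 25uM Luciferin-PPXE (=KM), 200mM KPO4; cpd 10 min RT; NADPH regen, 60 min RT; stop w/ detection buffer, 20 min; luminescence. Normalized to 57 uM ketoconazole.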

Experiment [3] concerns the target Cytochrome P450 2C9 (Homo sapiens) (UniProt P11712). The experiment can be described thus: qHTS Assay for Inhibitors and Substrates of Cytochrome P450 2C9 (AID 883). Also: nearly all actives have a fitted effect of over 60% in size. Also: potency is read from the fitted curve at half-maximal effect. As to activity change, negative = inhibition: % is scaled to controls: 0 for no effect and ±100 for the full control effect. A digest of the protocol:
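CYP2C9 deoxyluciferin hydroxylation, 37C, 60 min with NADPH regeneration; 10nM enzyme, 100uM Luciferin-H (KM). Glo detection reagent stopped reaction; luminescence normalized to sulphaphenazole (57uM) full inhibition.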

The target in experiment [4] is Cytochrome P450 2D6 (Homo sapiens) (UniProt P10635). The experiment can be described thus: qHTS Assay for Inhibitors and Substrates of Cytochrome P450 2D6 (AID 891). Also: nearly all actives have a fitted effect of over 60% in size. Also: potency is read from the fitted curve at half-maximal effect.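 As to activity change, negative = inhibition: luciferin methyl ether substrate demethylated by CYP2D6 with NADPH regeneration; % is scaled to controls: 0 for no effect and ±100 for the full control effect.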 A digest of the protocol: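 Human CYP2D6 (5 nM) with 30 uM Luciferin-ME EGE (at Km) in 100 mM KPO4, compound preincubated 10 min, then NADPH regeneration system for 60 min at room temperature. Luciferin read by luminescence; normalized to 1.43 uM quinidine.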

Experiment [5] concerns the target Cytochrome P450 2C19 (Homo sapiens) (UniProt P33261). The experiment in a line: qHTS Assay for Inhibitors and Substrates of Cytochrome P450 2C19 (AID 899). Also: % is scaled to controls: 0 for no effect and ±100 for the full control effect; nearly all actives have a fitted effect of over 60% in size. A digest of the protocol:
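In 50mM KPO4, the reaction held 5nM enzyme and KM-level (10uM) Luciferin-H EGE; it ran 60 min at 37C after NADPH regeneration and a 10 min compound preincubation. Luminescence values were scaled to 57uM ketoconazole as complete inhibition.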

The nature of experiment [6]: Confirmation and Secondary Assay for Modulators of Hemoglobin Beta Chain Splicing at IVS2 654 locus (AID 910).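 Also: per-well total GFP intensity by laser scanning cytometry after 2-day treatment; % of control where 0% means no effect.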 A digest of the protocol:
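HeLa cells stably carrying EGFP interrupted by mutant beta-globin IVS2-654 intron (CMV-driven) were treated with compound for 2 days at 37C; corrected splicing was scored as total peak GFP intensity per well (488 nm excitation, 500-520 nm emission).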

Experiment [7] has as its target Cytochrome P450 3A4 (Homo sapiens) (UniProt P08684). The experiment can be described thus: qHTS Assay for Inhibitors and Substrates of Cytochrome P450 3A4 (AID 884). Also: series mostly up to about 57 µM; % is scaled to controls: 0 for no effect and ±100 for the full control effect; nearly all actives have a fitted effect of over 50% in size. A digest of the protocol:
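20 nM human CYP3A4 with 25 uM Luciferin-PPXE (at KM) in 200 mM KPO4, preincubated 10 min with compound; NADPH regeneration started a 60 min RT reaction. Luciferin detected by luminescence, normalized to 57 uM ketoconazole as full inhibition.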

Experiment [8] can be described thus: Cellular Toxicity (caspase-3) HepG2 (AID 654). Also: potency is read from the fitted curve at half-maximal effect.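 As to caspase-3 activation: cells exposed to compound for 16 hours before reading; 0% = DMSO alone and 100% = caspase signal from 100 µM tamoxifen.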 A digest of the protocol:
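HepG2 cells (1500/well) in complete medium were treated with compounds for 16 hr at 37 °C. Caspase-3/7 activity was then read as luminescence from peptide-aminoluciferin cleavage. AC50 came from Hill fits, normalized to DMSO and 100 uM tamoxifen.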

A short description of experiment [9]: Cellular Toxicity (caspase-3) HUV-EC-C (AID 656).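 Also: 0% = DMSO basal and 100% = 100 µM tamoxifen.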 A digest of the protocol:
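Luminescent Caspase-Glo 3/7 readout after 16 h, 37 °C compound exposure of HUV-EC-C endothelial cells, 1000 per well, complete medium. AC50 derived by Hill fitting, with DMSO as baseline and 100 uM tamoxifen as full activation.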

A short description of experiment [10]: Cellular Toxicity (caspase-3) SHSY5Y (AID 657). A digest of the protocol:
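Luminescent Caspase-Glo 3/7 read-out, 1 hr room temperature, follows 16 hours of compound treatment of SH-SY5Y cells at 37 °C. Normalization: DMSO basal, 10 uM staurosporine as 100%; AC50 values from Hill-equation concentration-response fits.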

Experiment [11] is described as follows: Cellular Toxicity (caspase-3) BJ (AID 658).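 Also: 0% = DMSO basal and 100% = 10 µM staurosporine.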 A digest of the protocol:
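Luminescent aminoluciferin-substrate cleavage reports caspase 3/7 activity in normal human BJ fibroblasts after 16 hr compound exposure at 37 °C. Normalized to DMSO (basal) and 10 uM staurosporine (100%); AC50 from Hill fit of concentration-response.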

The nature of experiment [12]: Cellular Toxicity (caspase-3) MRC-5 (AID 659). Also: potency is read from the fitted curve at half-maximal effect.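 As to caspase-3 activation: 0% = DMSO basal and 100% = 10 µM staurosporine.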 The note with it: Potency: caspase-3 activation. A digest of the protocol: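 Luminescence from caspase-cleaved aminoluciferin substrate (Caspase-Glo 3/7, 1 hr RT) reports caspase 3/7 activity in MRC-5 lung fibroblasts after 16 hr compound exposure. Normalized to DMSO basal and 10 uM staurosporine as 100%; AC50 from Hill fits.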

Experiment [13] is described as follows: Cellular Toxicity (caspase-3) Mesangial (AID 660).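 Also: cells exposed to compound for 16 h before the caspase read.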 A digest of the protocol:
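Human renal glomerular mesangial cells (1000/well) were treated with compounds for 16 h at 37 °C in complete medium, then caspase 3/7 activity was read by Caspase-Glo luminescence. Data were normalized to DMSO and 100 uM tamoxifen; AC50 from Hill fits.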

Experiment [14] can be described thus: Cellular Toxicity (caspase-3) SK-N-SH (AID 661).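 Also: 0% = DMSO basal and 100% = 10 µM staurosporine.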 A digest of the protocol: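 SK-N-SH human neuroblastoma cells (1500/well) were treated with compounds for 16 hr at 37 °C in complete medium; caspase 3/7 activity was read by Caspase-Glo luminescence. AC50 came from Hill fits of data normalized to DMSO and 10 uM staurosporine.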
Experiment [15] can be described thus: Cellular Toxicity (caspase-3) H-4-II-E (AID 663).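 Also: cells exposed to compound for 16 hr before readout; 0% = DMSO basal and 100% = 100 µM tamoxifen.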 A digest of the protocol:
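Luminescence from caspase-cleaved aminoluciferin substrate, read 20 min after reagent addition, reports caspase 3/7 activation in rat H-4-II-E cells after 16 hr compound exposure. Normalized to DMSO (basal) and 100 uM tamoxifen (100%); AC50 from Hill fits.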

A short description of experiment [16]: Cellular Toxicity (caspase-3) Hek293 (AID 664).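 Also: cells exposed to compound for 16 h at 37 °C before readout.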 A digest of the protocol:
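HEK293 cells were exposed to compounds in complete medium for 16 hr at 37 °C, then caspase-3/7 activity was read by Caspase-Glo 3/7 luminescence after 20 min at room temperature. Data normalized to DMSO and 100 uM tamoxifen; AC50 from Hill fits.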

A short description of experiment [17]: Cellular Toxicity (caspase-3) N2a (AID 665).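 Also: compound exposure lasted 16 h at 37 °C before readout.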 A digest of the protocol: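 Mouse N2a neuroblastoma cells (1500/well) were treated with compounds for 16 h at 37 °C, then caspase-3/7 activity was read by Caspase-Glo luminescence after 1 h at room temperature. Data were normalized to DMSO and 10 uM staurosporine; AC50 from Hill fits.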
A short description of experiment [18]: Cellular Toxicity (caspase-3) NIH 3T3 (AID 666).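 Also: 0% = DMSO basal and 100% = 100 µM tamoxifen stimulation.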 A digest of the protocol: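 Mouse NIH 3T3 fibroblasts (1000 cells/well) were treated with compound for 16 hr at 37°C in complete medium; caspase-3/7 activity was read by Caspase-Glo luminescence. Normalized to DMSO and 100 uM tamoxifen; AC50 from Hill fits.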
Experiment [19] can be described thus: Cellular Toxicity (caspase-3) Renal Proximal Tubule (AID 667).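 Also: cells exposed to compound for 16 hours at 37 °C before detection; 0% = DMSO basal and 100% = 10 µM staurosporine.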 A digest of the protocol:
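Caspase 3/7 activation measured by luminescent aminoluciferin release in primary rat proximal tubule cells after 16 hr compound exposure at 37 °C. AC50 from Hill-fitted concentration-response, scaled between DMSO and 10 uM staurosporine.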

A short description of experiment [20]: qHTS Assay for Identification of Small Molecule Antagonists for NFkB Signaling Pathway (AID 895; active = well fitted inhibition curve with a large enough effect in the signal ratio, with a control signal flat, not every such curve was filed as active; the % refers to the signal ratio; also: % is scaled to controls: 0 for no effect and ±100 for the full control effect). A digest of the protocol: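 NFkB-bla ME-180 cervical carcinoma cells with beta-lactamase reporter under NFkB response element; compounds added, then TNF alpha at 10 pM final (EC50), 5 h at 37 C. LiveBLAzer substrate 2 h, room temperature; emission 460/530 nm at 405 nm excitation.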

A number with no mark means an inactive call. Records with an inconclusive call do not appear. A structure can be active in one record and inactive in another. Active and inactive are the calls of the source. Unless noted, calls follow the shape of the dose curve; as a rule, active = well fitted curve in the direction sought with a large enough effect; inconclusive = small, poorly fitted or top-dose-only effect, or another doubt; inactive = no such curve, though single readings can be large; an effect the other way counts as inactive or inconclusive.

Chain of Cytochrome P450 3A4 (Homo sapiens) (P08684 whole entry, looked up): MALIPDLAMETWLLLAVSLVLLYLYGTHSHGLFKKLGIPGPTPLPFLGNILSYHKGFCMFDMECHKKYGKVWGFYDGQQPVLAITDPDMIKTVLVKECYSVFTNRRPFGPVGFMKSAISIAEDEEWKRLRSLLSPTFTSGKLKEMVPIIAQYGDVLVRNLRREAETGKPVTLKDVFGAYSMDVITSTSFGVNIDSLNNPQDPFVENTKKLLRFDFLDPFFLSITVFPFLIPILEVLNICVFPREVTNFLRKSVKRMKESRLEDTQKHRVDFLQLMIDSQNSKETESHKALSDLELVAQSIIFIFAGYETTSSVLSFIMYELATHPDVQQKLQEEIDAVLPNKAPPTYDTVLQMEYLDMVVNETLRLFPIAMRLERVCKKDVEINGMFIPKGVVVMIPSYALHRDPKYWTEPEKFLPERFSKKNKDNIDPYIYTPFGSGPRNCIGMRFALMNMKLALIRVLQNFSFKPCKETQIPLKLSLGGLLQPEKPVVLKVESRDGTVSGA
Chain of Cytochrome P450 2C9 (Homo sapiens) (P11712 whole entry, looked up): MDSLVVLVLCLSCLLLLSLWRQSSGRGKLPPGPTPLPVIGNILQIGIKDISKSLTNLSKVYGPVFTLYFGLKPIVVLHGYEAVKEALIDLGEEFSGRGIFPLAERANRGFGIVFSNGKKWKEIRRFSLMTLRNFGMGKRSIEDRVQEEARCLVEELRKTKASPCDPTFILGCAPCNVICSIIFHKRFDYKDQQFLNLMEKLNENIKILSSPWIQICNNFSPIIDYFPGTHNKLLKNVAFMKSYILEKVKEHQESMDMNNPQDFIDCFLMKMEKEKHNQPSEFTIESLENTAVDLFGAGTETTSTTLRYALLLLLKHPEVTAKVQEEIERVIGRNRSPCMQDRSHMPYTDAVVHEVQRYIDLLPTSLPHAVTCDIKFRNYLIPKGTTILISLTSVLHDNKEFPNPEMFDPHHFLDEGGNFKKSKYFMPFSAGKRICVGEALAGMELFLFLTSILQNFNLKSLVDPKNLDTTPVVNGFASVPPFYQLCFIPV
Chain of 3',5'-cyclic-AMP phosphodiesterase 4B (Homo sapiens) (Q07343 whole entry, looked up): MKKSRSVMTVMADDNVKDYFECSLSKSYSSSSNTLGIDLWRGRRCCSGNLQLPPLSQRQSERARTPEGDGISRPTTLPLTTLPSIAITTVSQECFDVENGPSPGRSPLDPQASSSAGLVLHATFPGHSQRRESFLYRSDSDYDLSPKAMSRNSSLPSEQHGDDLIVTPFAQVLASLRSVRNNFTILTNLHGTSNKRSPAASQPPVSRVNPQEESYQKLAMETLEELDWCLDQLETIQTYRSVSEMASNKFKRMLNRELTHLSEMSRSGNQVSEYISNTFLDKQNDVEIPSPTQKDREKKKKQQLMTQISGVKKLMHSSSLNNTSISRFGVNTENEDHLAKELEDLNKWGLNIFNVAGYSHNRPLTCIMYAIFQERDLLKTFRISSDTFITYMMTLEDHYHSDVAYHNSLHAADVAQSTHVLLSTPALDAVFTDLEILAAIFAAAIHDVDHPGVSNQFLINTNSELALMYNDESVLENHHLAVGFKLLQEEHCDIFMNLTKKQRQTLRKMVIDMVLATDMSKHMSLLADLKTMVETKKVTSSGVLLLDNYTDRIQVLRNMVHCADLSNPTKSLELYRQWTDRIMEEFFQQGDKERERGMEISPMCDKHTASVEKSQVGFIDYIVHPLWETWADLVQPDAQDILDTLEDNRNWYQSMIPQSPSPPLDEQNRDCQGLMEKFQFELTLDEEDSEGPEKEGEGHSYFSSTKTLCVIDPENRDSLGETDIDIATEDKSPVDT
Chain of Cytochrome P450 2D6 (Homo sapiens) (P10635 whole entry, looked up): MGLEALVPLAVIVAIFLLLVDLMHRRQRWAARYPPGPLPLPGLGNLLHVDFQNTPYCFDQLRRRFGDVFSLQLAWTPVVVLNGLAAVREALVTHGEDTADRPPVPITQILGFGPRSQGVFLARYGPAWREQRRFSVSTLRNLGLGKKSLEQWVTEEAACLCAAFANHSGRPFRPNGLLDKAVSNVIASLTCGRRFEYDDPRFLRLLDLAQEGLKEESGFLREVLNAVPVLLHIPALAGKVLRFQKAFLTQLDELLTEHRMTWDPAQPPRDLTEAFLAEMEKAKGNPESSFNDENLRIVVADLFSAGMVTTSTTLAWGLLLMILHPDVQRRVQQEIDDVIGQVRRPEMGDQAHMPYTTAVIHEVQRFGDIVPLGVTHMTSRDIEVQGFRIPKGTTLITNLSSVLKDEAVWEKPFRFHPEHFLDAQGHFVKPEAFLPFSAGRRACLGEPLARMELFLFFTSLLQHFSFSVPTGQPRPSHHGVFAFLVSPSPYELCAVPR
Chain of Cytochrome P450 2C19 (Homo sapiens) (P33261 whole entry, looked up): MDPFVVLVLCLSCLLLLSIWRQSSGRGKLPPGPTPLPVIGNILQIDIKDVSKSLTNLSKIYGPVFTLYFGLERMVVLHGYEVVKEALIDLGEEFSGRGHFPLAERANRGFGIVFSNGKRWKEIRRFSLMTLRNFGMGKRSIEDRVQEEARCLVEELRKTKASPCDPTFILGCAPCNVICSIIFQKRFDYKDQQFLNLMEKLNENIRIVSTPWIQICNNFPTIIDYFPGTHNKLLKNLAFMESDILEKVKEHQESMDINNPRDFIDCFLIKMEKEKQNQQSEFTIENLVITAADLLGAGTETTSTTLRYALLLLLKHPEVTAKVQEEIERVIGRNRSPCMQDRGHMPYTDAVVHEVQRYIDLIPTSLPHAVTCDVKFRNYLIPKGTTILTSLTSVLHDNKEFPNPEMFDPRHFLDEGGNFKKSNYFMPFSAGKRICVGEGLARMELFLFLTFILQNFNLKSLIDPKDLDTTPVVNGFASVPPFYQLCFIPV

For `COc1ccc2c(c1)C(=O)N(CCc1ccc(S(=O)(=O)NC(=O)NC3CCCCC3)cc1)C(=O)C2(C)C`, the call in [1] and in experiment [2] was inactive.

Take `Cc1cccc(Nc2cc(Cl)nc(SCC(=O)O)n2)c1C`: the outcome in [1] and in experiment [6] was inactive. Besides, the activity change, negative = inhibition in experiment [3] is -10.9% [at 11.4 µM]; in [4], 13.3% [at 11.4 µM]. In addition, the Potency in [4] was 3.16 µM (active). Also, the activity, negative = inhibition in experiment [5] is 16.3% [at 11.4 µM].

On to `c1ccc2c(CC3=NCCN3)cccc2c1`, for which the result in experiment [1] and in [6] was inactive. Further, in experiment [7], the Potency result is “inactive”. Further, the Potency in experiment [4] was 7.94 µM (active).

For the compound `CC(=O)c1ccc2c(c1)N(CCCN(C)C)c1ccccc1S2`, the outcome in [1] was inactive.

In the case of `Nc1ccc(S(=O)(=O)Nc2nccs2)cc1`, the call in [1], in experiment [9], in experiment [10], in experiment [11], in [13] and in experiment [14] was inactive. Besides, the result in experiment [15], in experiment [16], in [17], in [18], in experiment [19] and in [6] was inactive. Also, the Potency entry in experiment [8], in experiment [12], in experiment [3] and in experiment [7] was “inactive” throughout.

Turning to `NC1CCN(c2cccc(Cl)n2)CC1`, the result in [1] was inactive.

Regarding `Cc1cc2c(cc1S(N)(=O)=O)S(=O)(=O)CCC2`, in experiment [1], the compound was called inactive. For the same compound, the Potency result in [3] was “inactive”.

As for `O=C(CCCN1CCN(c2ccccn2)CC1)c1ccc(F)cc1`, the outcome in experiment [1] and in experiment [6] was inactive. Besides, the Potency entry in experiment [7] was “inactive”.

On to `Nc1cc(=O)[nH]c(N)n1`, for which the call in [1] was inactive. Moreover, the Potency entry in [3], in [4] and in [5] was “inactive” in each case.

As for `N=c1c[n+](N2CCOCC2)[n-]o1`, the result in experiment [1] was inactive. Further, the Potency result in experiment [20] is “inactive”.

Consider `NCCNCCNCCNCCN`, for which the Potency entry in [8], in experiment [12] and in experiment [7] was “inactive” in each case. The result in experiment [9], in [10], in experiment [11], in experiment [13], in experiment [14] and in experiment [15] was inactive. Moreover, the call in experiment [16], in [17], in [18] and in experiment [19] was inactive.

`Cc1c(Cl)cccc1Nc1ccccc1C(=O)O`: the Potency in experiment [3] is 3.16 µM (active). Also, the Potency result in experiment [7] is “inactive”. Moreover, the compound was classed as inactive in [6].

With `O=C1O[C@H]([C@@H](O)CO)C(O)=C1O`, the Potency entry in [8], in experiment [12] and in experiment [7] was “inactive” in each case. The compound was classed as inactive in experiment [9], in experiment [10], in [11], in experiment [13], in [14] and in experiment [15]. The result in experiment [16], in experiment [17], in [18] and in experiment [19] was inactive.

For `CN(C)CCCN1c2ccccc2Sc2ccc(Cl)cc21`, the compound was called inactive in experiment [1] and in [6].

For `Cc1c(O)cccc1C(=O)N[C@@H](CSc1ccccc1)[C@H](O)CN1C[C@H]2CCCC[C@H]2C[C@H]1C(=O)NC(C)(C)C`, the figures for the Potency in experiment [8] and in experiment [12] were 63.1 µM (active) and 50.1 µM (active), respectively. Further, the result in experiment [9], in experiment [10], in experiment [11], in experiment [13], in experiment [17] and in [18] was inactive. Further, the outcome in experiment [19] was inactive.

Regarding `NC(=O)c1ncn([C@@H]2O[C@H](CO)[C@@H](O)[C@H]2O)n1`, the Potency entry in [8] and in experiment [12] was “inactive” each time. Further, the outcome in [9], in experiment [10], in experiment [11], in experiment [13], in experiment [14] and in experiment [15] was inactive. The compound was classed as inactive in [16], in [17], in experiment [18] and in experiment [19].
